Drawing on article PMC7819943, “Rice protein-binding microarrays: a tool to detect cis-acting elements near promoter regions in rice”, this text covers binding signal for 54 sequences.

Over roughly 39,000 sequences, “fluorescence intensity (a.u.)” has its median near 4,300; the highest 2% begin near 39,000. The list comes from a sample in which the highest values are over-represented; it also holds similar and randomly drawn sequences.

The experiment concerns the target T1, OsSMF1 (Oryza sativa, UniProt Q6ZLB0 1-436).
T1 sequence: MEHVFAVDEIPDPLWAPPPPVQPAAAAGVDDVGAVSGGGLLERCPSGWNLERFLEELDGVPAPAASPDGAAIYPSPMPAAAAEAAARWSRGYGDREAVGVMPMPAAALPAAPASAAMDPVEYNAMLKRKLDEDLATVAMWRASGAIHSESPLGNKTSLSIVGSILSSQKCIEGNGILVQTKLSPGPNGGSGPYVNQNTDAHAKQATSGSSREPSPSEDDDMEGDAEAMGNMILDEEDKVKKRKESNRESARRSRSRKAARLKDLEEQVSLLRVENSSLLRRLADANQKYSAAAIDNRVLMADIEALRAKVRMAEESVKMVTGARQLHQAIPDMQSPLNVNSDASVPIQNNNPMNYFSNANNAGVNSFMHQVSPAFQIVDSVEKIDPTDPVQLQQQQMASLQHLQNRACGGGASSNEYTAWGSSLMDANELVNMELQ
The experiment can be described thus: protein-binding microarray (RPBM); PBS, 2% BSA, 51.3 ng/ul salmon testes DNA, 50 uM zinc acetate, 200 nM TF, 25 C, 1 h; high values mean tight binding. The following applies: protein: recombinant; tags: N-terminal polyhistidine and DsRed monomer fusion (pET32a); chain copies: 2; label: CyDye5-dUTP incorporated in the synthesized complementary strand; 3' TTTTT single-stranded linker to array surface; dsDNA, one strand shown. The method, boiled down:
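An Axon 4000B scanner gave the binding signal as per-feature fluorescence intensity in arbitrary units. This followed washing of a custom Agilent array that had been incubated for 1 h at 25 °C with 200 nM protein in PBS, 2% BSA, salmon testes DNA and 50 µM zinc acetate. The proteins were transcription factors fused at the N-terminus to polyhistidine and DsRed, expressed in E. coli BL21-CodonPlus and purified on Ni–NTA.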
For “TCAGTAGGCCAGTAGCTAGCTGCTGCCTTCACACATCAATCGGAGTCACCTAGTGCAG”, the binding signal is 3160 fluorescence intensity (a.u.).

For “ACCAAAGTTGGTACAAGTGTATAATCAGAATGGGAGAGCGCGGAGTCACCTAGTGCAG”, the binding signal was 21600 fluorescence intensity (a.u.).

On to “AATCGATTCTCCACTACTCTCTCGTCATTGTTCCCATGTTCGGAGTCACCTAGTGCAG”, for which the binding signal is 3270 fluorescence intensity (a.u.).

Take “CCTCCTGTCAGACTGTCGTCAGTGTCACACTGTCACTGTCCGGAGTCACCTAGTGCAG”: the binding signal is 6520 fluorescence intensity (a.u.).

Regarding “TTTATTACACAACGCAACTGGCCAGACTTTAGCGGGTCATCGGAGTCACCTAGTGCAG”, the binding signal is 46000 fluorescence intensity (a.u.).

On to “AAACTTATTTGGCCATGGTGTCATCGGGGTTGGCGTTTAGCGGAGTCACCTAGTGCAG”, for which the binding signal was 3860 fluorescence intensity (a.u.).

On to “AAAAGACTGGAATACGTGGCGAACAAACTTTATTACACAACGGAGTCACCTAGTGCAG”, for which the binding signal is 6740 fluorescence intensity (a.u.).

Consider “GCATGCAGGGCATGGCGAGACGGTGACGTGCTCCAAGGCGCGGAGTCACCTAGTGCAG”, for which the binding signal was 4760 fluorescence intensity (a.u.).

For the sequence “ACTCGCCTGGAAACCGTGAGATGAATTTATTAAGCCTAATCGGAGTCACCTAGTGCAG”, the binding signal is 3930 fluorescence intensity (a.u.).

On to “CCATGTAAGTGCCACGTCAACGCCACGTGGATCGAAGACTCGGAGTCACCTAGTGCAG”, for which the binding signal is 55500 fluorescence intensity (a.u.).

For “GGATCCCATTAACACGTGTCACCGTGGCATGCCACGTCATCGGAGTCACCTAGTGCAG”, the binding signal is 51400 fluorescence intensity (a.u.).

In the case of “AACACCAATCACCACGTACGCCGACCAACCCCATCCACCCCGGAGTCACCTAGTGCAG”, the binding signal was 6870 fluorescence intensity (a.u.).

As for “CCATGTAAGTGTCACGTCAATGCCACGTGAGACGAAGACCCGGAGTCACCTAGTGCAG”, the binding signal is 12500 fluorescence intensity (a.u.).

For “ATGGGCCATGGCCCATCCGTGCCACGTGTCGCATGCTCCTCGGAGTCACCTAGTGCAG”, the binding signal was 27900 fluorescence intensity (a.u.).

With “CCCATCTACCCACCCTCCGACACGTGGGCCCCACCCCGACCGGAGTCACCTAGTGCAG”, the binding signal is 11000 fluorescence intensity (a.u.).

Consider “AGGGGCCACACCGACCCTCCACGTCATCGTCCACGTCACCCGGAGTCACCTAGTGCAG”, for which the binding signal is 40900 fluorescence intensity (a.u.).

As to “GCCATGCATCCATACACGTCTACACTCTACACCCATTAACCGGAGTCACCTAGTGCAG”, the binding signal was 4850 fluorescence intensity (a.u.).

For “TAGTCCAATCCATCGTGTTTCCACGTGGCGACCCAACCCCCGGAGTCACCTAGTGCAG”, the binding signal is 40000 fluorescence intensity (a.u.).

Consider “GTCACCTAAGTGCCATGTCAACGCCACGTGGAAAGAAGACCGGAGTCACCTAGTGCAG”, for which the binding signal is 25100 fluorescence intensity (a.u.).

Consider “CTCACCACCACCGTCGTCATCGTCGTCGTCACCCTCCTCCCGGAGTCACCTAGTGCAG”, for which the binding signal was 6620 fluorescence intensity (a.u.).

On to “GATCCAACACGTGTCCCCTACCCACGACACGTGGCAACCCCGGAGTCACCTAGTGCAG”, for which the binding signal was 36500 fluorescence intensity (a.u.).

Turning to “ACAAGGCAACTACTCCTAGCTAGTAAGCATCAATGCATGGCGGAGTCACCTAGTGCAG”, the binding signal is 4520 fluorescence intensity (a.u.).

Take “CGTAGGCTCGTCGCGGCCACGTACGCCATCCCGAGCTCGGCGGAGTCACCTAGTGCAG”: the binding signal is 6280 fluorescence intensity (a.u.).

As for “CTACATATCAGGTGTCCACGTCACCCTCTCTCTTTCCCCTCGGAGTCACCTAGTGCAG”, the binding signal was 37200 fluorescence intensity (a.u.).

For “CCATATAGGAATTTAAAACTAACTAAAATTCGGAATAAACCGGAGTCACCTAGTGCAG”, the binding signal is 3400 fluorescence intensity (a.u.).

For “GAATAATTTATTAAATAATTTATAAATCCTGAAACGAAAACGGAGTCACCTAGTGCAG”, the binding signal was 3520 fluorescence intensity (a.u.).

Consider “ATTGATGTGAAGAACAAATAGTCAATATTATTCTGTATATCGGAGTCACCTAGTGCAG”, for which the binding signal was 16900 fluorescence intensity (a.u.).

As for “TCGGCAAGCTGAGACGGCTAGTGAACCTATCAGCCATCAGCGGAGTCACCTAGTGCAG”, the binding signal is 15900 fluorescence intensity (a.u.).

Regarding “TAATTCAGCTTAATAAATTCGTCCAGCTGTTTACTGACTGCGGAGTCACCTAGTGCAG”, the binding signal was 52800 fluorescence intensity (a.u.).

In the case of “TAAACAGGGCCCTACTGTCATCACGTCGATGTTGAGTTTACGGAGTCACCTAGTGCAG”, the binding signal was 4070 fluorescence intensity (a.u.).

“GAGAGGAGGAAGACAGAGAGGAGAGATGAGATAGGATCAACGGAGTCACCTAGTGCAG”: the binding signal is 46200 fluorescence intensity (a.u.).

Take “GAAGGCGGCGGGGTGGCGAAGTGGCGAGGAGGAGACGGGGCGGAGTCACCTAGTGCAG”: the binding signal is 4910 fluorescence intensity (a.u.).

For “ATTAAGCACTACGTCAGATATGATTGGCCATCATTGCATTCGGAGTCACCTAGTGCAG”, the binding signal was 3150 fluorescence intensity (a.u.).

For the sequence “TTCCTCGCGCTCCCACGCCACGCAGCAGCCGCAGATCTCCCGGAGTCACCTAGTGCAG”, the binding signal is 3630 fluorescence intensity (a.u.).

On to “ATATTCTGATATGTCAATATTATTGTGTATGATTGATTGTCGGAGTCACCTAGTGCAG”, for which the binding signal was 46700 fluorescence intensity (a.u.).

Regarding “GGGAAACGAGTCAAGCTGACGTGTGCAAGAATCTCCTACACGGAGTCACCTAGTGCAG”, the binding signal was 13500 fluorescence intensity (a.u.).

Consider “AGTAGGGAAAGTTACAACGCAGCCTAACGTGGGATAGCGGCGGAGTCACCTAGTGCAG”, for which the binding signal was 3980 fluorescence intensity (a.u.).

In the case of “TTATTTATAACTGATCTAATAGCCAATTCACACAATAATTCGGAGTCACCTAGTGCAG”, the binding signal is 13700 fluorescence intensity (a.u.).

Regarding “CACCTCCCCTTCCCATCCCAACCGGCCAACCCTCCCCACCCGGAGTCACCTAGTGCAG”, the binding signal is 13900 fluorescence intensity (a.u.).

Consider “ATGTTTCTGCGGCCCGTCATCCGTGTTTGAGTCGGTTATACGGAGTCACCTAGTGCAG”, for which the binding signal was 4220 fluorescence intensity (a.u.).

In the case of “ACTTTGTACTAGTTTTCATATTATGTCATTCTTTAACCATCGGAGTCACCTAGTGCAG”, the binding signal is 3650 fluorescence intensity (a.u.).

Take “AAACGATGACTGTTAAATAGGGATTAAAAGGAAAGGATGGCGGAGTCACCTAGTGCAG”: the binding signal is 41200 fluorescence intensity (a.u.).

Regarding “CTTATTATGGTTATATGTGCAGGTATGGAGTAATAACTGACGGAGTCACCTAGTGCAG”, the binding signal is 46400 fluorescence intensity (a.u.).

As for “TTAATAATAGCCATGTGCGTCATTAGACGGTAGTACGATCCGGAGTCACCTAGTGCAG”, the binding signal was 5910 fluorescence intensity (a.u.).

Take “AATGCTAAGGGACAACGTCAGCGGGTTAGTGCAAGGTAAGCGGAGTCACCTAGTGCAG”: the binding signal is 6630 fluorescence intensity (a.u.).

On to “GTCTAGCTAGTGCAATTAGAGTAACCTATATATCACACAACGGAGTCACCTAGTGCAG”, for which the binding signal is 52200 fluorescence intensity (a.u.).

For the sequence “CGGCCCACCCACCAACCACCACCACCACCACCACACCCGCCGGAGTCACCTAGTGCAG”, the binding signal is 3740 fluorescence intensity (a.u.).

As to “TCTTCTGAATGCTCACAATGACGCCATCCTCATCAGCCGCCGGAGTCACCTAGTGCAG”, the binding signal is 4480 fluorescence intensity (a.u.).

In the case of “GGAATAAATTATTTATCATTGGACCTACATGTCATGGACACGGAGTCACCTAGTGCAG”, the binding signal is 3950 fluorescence intensity (a.u.).

Regarding “AATAGTAGGCTATAAGCCGGCTAAATGCTGAGGTGGAGGACGGAGTCACCTAGTGCAG”, the binding signal is 5420 fluorescence intensity (a.u.).

Regarding “CACTTGATGAGCTCCTCTCCATGTCCTCAAACGTACTGAACGGAGTCACCTAGTGCAG”, the binding signal was 25100 fluorescence intensity (a.u.).

On to “AAACTGGCAAACGCGTCACATGAGTTTTACCTACCAATGTCGGAGTCACCTAGTGCAG”, for which the binding signal was 3230 fluorescence intensity (a.u.).

On to “ATCGGCAAACGCGTTCCACCAAAACCCTCCACGTCAGCATCGGAGTCACCTAGTGCAG”, for which the binding signal is 29800 fluorescence intensity (a.u.).

As for “TCCCCACATCACCCAACACGAGCTCACCACCACCACCACCCGGAGTCACCTAGTGCAG”, the binding signal was 3500 fluorescence intensity (a.u.).
